From PubChem BioAssay come the findings set out here.

The structures appear in SMILES notation. Active and inactive are the calls of the source. The rule behind the calls is not given here.

Test [1] is described as follows: enhancers of glutamate uptake in motor neurons, MN-1 cell line (AID 1612).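 Note: tested at 1 µM final; 0% = mean of DMSO vehicle wells on each plate; positive means more glutamate uptake than control and negative means less.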 The settings on record: MN-1 motor neuron cells, stronger effect = higher value.
A short description of test [2]: suppressors of polyglutamine aggregation in yeast, 75Q-TubH (AID 1616). The settings on record: S. cerevisiae 75Q-TubH polyglutamine aggregation suppression; stronger effect = higher value.
Test [3] can be described thus: reducers of polyQ inclusions in PC12 cells, cell-based, NGF-treated PC12, GFPQ80 (AID 1614).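 Note: lower means fewer inclusions and 0 means no inclusions at all.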 The conditions noted are these: PC12 NGF-treated GFP-polyQ80 inclusion reduction.
A short description of test [4]: inhibitors of Cryptococcus chitosan production, flow cytometry, Cibacron Brilliant Red staining (AID 1347148).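 Note: compound exposure lasted three days at 37 degrees C.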 The conditions noted are these: Cryptococcus neoformans chitosan, stronger effect = lower value; at 10 µM unless noted. Background: A flow cytometer gives signals particle by particle.

In the case of `CN1C2CCC1CC(OC(c1ccccc1)c1ccccc1)C2` (stereo unspecified), the glutamate uptake change in test [1] is -4.45%. In test [2], this molecule had an aggregation suppression score of 1.04.
For `CN(C)CC/C=C1/c2ccccc2COc2ccccc21`, the glutamate uptake change in test [1] worked out at 2.11%. Moreover, the inclusion score in test [3] is 2. In addition, the aggregation suppression score in test [2] was found to be 1.19.
On to `COc1cc([C@@H]2c3cc4c(cc3[C@@H](O[C@@H]3O[C@@H]5CO[C@@H](C)O[C@H]5[C@H](O)[C@H]3O)[C@H]3COC(=O)[C@H]23)OCO4)cc(OC)c1O`, for which the fold fluorescence in test [4] is 5.2 [at 85 µM] (inactive).
